SMILES strings stand for the structures. Where “and” joins values, the source holds several entries; their conditions need not be identical. Identical values can stand only once. Calls of active or inactive are those of the source. Rule for the calls: active = hit-call score of the fitted dose curve at least 0.9, where 1 is the maximum; inactive = score below 0.9.

As usually defined, the AC50 is the concentration giving half of the maximal activity seen.

A short description of the assay: BSK_IMphg_SRB: Viability Assessment in the BioMAP Diversity Plus: IMphg Assay (AID 2284292).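 Note: measured one day after compound addition.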 The conditions noted are these: primary human endothelial cells with macrophages. The procedure: BSK_IMphg is a cell-based, multiplexed-readout assay that uses venular endothelial cells and macrophages, a human vascular primary cell, with measurements taken at 24 hours after chemical dosing in a microplate: 96-well plate.BSK_IMphg_SRB is an assay component measured in the BSK_IMphg assay. It measures […] related to cell death using Sulforhodamine staining technology.Data from the assay component BSK_IMphg_SRB was analyzed at the endpoint, BSK_IMphg_SRB, in the positive analysis fitting direction relative to DMSO as the negative control and baseline of activity. Using a type of viability reporter, gain or loss-of-signal activity can be used to understand protein changes. To generalize the intended target to other relatable targets, this assay endpoint is annotated to the 'cell morphology' intended target family, where the subfamily is 'cell conformation'.
The levels of cell surface (or secreted, indicated by the prefix "s") biomarker endpoints were measured by ELISA. Overt cytotoxicity to cells in confluent adherent cultures (all systems other than the BT system) was assessed by measuring total protein levels using sulforhodamine B (SRB) staining in parallel cultures at the time of biomarker measurements, indicated as SRB endpoints. For proliferation assays for adherent cell types, individual cell types are cultured at sub-confluence and relative cell numbers quantified by SRB staining at time points optimized for each system (48 h: 3C and CASM3C systems; 72 h: BT and HDF3CGF systems; 96 h: SAg system). SRB was performed by staining cells with 0.1% SRB after fixation with 10% TCA and reading wells at 560 nm.Viability and proliferation of PBMC (T cells) was quantified by Alamar Blue reduction for the SAg and BT systems. For PBMC viability (referred to as PBMC Cytotoxicity within the assay endpoint names), cells were plated (75,000/well in a 96-well plate) and then chemical samples added for 1 h before addition of activators, SEB and TSST-1 (20 ng/mL final concentration each). Cells were incubated for 90 h. Then, Alamar Blue (20 uL/well) (Invitrogen, Cat DAL1100) was added for 6 h, and the plates were read with a fluorescence microplate reader at 546/580 nm (excitation/emission). For PBMC proliferation, cells were plated and activated as above but incubated for only 16 h prior to addition of Alamar Blue. Plates were read after 6 h.
`CN(CCO)S(=O)(=O)C(F)(F)C(F)(F)C(F)(F)C(F)(F)C(F)(F)C(F)(F)C(F)(F)C(F)(F)F`: the outcome was inactive.
Same read-out and setting: with `OCC(F)(F)C(F)(F)C(F)(F)C(F)(F)C(F)(F)C(F)(F)C(F)(F)C(F)(F)C(F)(F)C(F)(F)C(F)(F)F` the entry was “inactive”; with `O=C(O)CCC(F)(F)C(F)(F)C(F)(F)C(F)(F)C(F)(F)F`, “inactive”.
In the case of `O=C(O)C(F)(F)OC(F)(F)C(F)(F)OC(F)(F)C(F)(F)OC(F)(F)C(F)(F)C(F)(F)C(F)(F)F`, the AC50 was 53.4 µM (active) and 51.8 µM (active).
As for `O=C(O)CCC(F)(F)C(F)(F)C(F)(F)C(F)(F)C(F)(F)C(F)(F)F`, the outcome was inactive.
Still for that read-out and setting: in the case of `C=CC(=O)OCCC(F)(F)C(F)(F)C(F)(F)C(F)(F)C(F)(F)C(F)(F)C(F)(F)C(F)(F)F` it was “inactive”.
Turning to `CN(Cc1cnc2nc(N)nc(N)c2n1)c1ccc(C(=O)N[C@@H](CCC(=O)O)C(=O)O)cc1`, the outcome was inactive.
In the case of `O=S(=O)(O)C(F)(F)C(F)(F)C(F)(F)C(F)(F)C(F)(F)C(F)(F)C(F)(F)C(F)(F)C(F)(F)C(F)(F)F`, the outcome was inactive.
On the same count and under the same terms, in the case of `O=P(O)(O)CCC(F)(F)C(F)(F)C(F)(F)C(F)(F)C(F)(F)C(F)(F)C(F)(F)C(F)(F)F` it was “inactive”.
`O=C(CC(=O)C(F)(F)C(F)(F)C(F)(F)F)c1cccs1`: the AC50 was 44.9 µM (active) and 39.7 µM (active).
For the compound `O=P(O)(O)CCC(F)(F)C(F)(F)C(F)(F)C(F)(F)C(F)(F)C(F)(F)F`, the result was inactive.

Values taken from PubChem BioAssay (EPA / NIEHS).
